The results in this text go back to PubChem BioAssay (NCI).

Assay in all cases: NCI-60 one-dose screen, 48 h (100 = growth as untreated, 0 = no growth, -100 = all killed)
Common to all, as to conditions: 10 µM unless noted

Assay [1] has as its system T-47D breast.
Assay [2] concerns BT-549 breast.
Assay [3] deals with MDA-MB-435 melanoma.
The subject of assay [4] is SW-620 colon.
The test system of assay [5] is MCF7 breast.
Assay [6] deals with HCT-116 colon.
The test system of assay [7] is HCC-2998 colon.
Assay [8] has as its system KM12 colon.

SMILES strings stand for the structures. The panel holds about 83,000 compounds, 20% with a hit somewhere; the sample as a whole holds those more often.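 The endpoint reported here, percent growth, reads 100 for growth as untreated, 0 for no net growth and -100 for all cells dead.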 A number with no mark means an inactive call. Calls of active or inactive are those of the source. The calls were made as follows: active = growth percent below 10; inactive = the rest.

Take `CCOC(=O)C/C(=C\c1ccccc1)C(C)=O`: the growth was 68.1% in assay [1]; 98.4% in assay [2]; 109% in assay [3]; 103% in assay [4]; 101% in assay [5]; 88.7% in assay [6]. Also, the growth in assay [7] is 107%; in assay [8] it was 101%.
On to `O=C(NO)c1ccc(Cn2c(=O)n(CCc3ccc(O)cc3)c(=O)c3ccccc32)cc1`, for which the growth in assay [1] is 11.8%; in assay [2], 65.7%; in assay [3], -15.6% (active); in assay [4], 22.4%; in assay [5], 44.5%; in assay [6], 24.9%. In addition, the values for the growth in assay [7] and in assay [8] were 79% and 22.7%, respectively.
`O=C1C(=O)c2ccccc2C(O)=C1CCCc1ccc(C2CCCCC2)cc1`: the growth was 44% in assay [1]; 52.6% in assay [2]; 53.7% in assay [3]; 36.8% in assay [4]; 32.9% in assay [5]; 19.4% in assay [6]. For the same compound, the growth in assay [7] is 29.5%; in assay [8], 24.2%.
Regarding `CCCCC[C@H]1C/C=C2/C(=O)C(Cl)=C[C@@H]2C/C=C\CCCC(=O)O[C@@H](CCCCC)C/C=C2/C(=O)C(Cl)=C[C@@H]2C/C=C\CCCC(=O)O1`, the growth in assay [1] was -20.3% (active); in assay [2], -52.7% (active); in assay [3] it was -16.1% (active); in assay [4] it was -41.6% (active); in assay [5], -42.1% (active); in assay [6], -98.7% (active). For the same compound, the growth was -88.6% (active) in assay [7] and -73% (active) in assay [8].
Take `Cn1c(=O)c2c(nc(Br)n2CC(=O)Nc2ccc(F)cc2)n(C)c1=O`: the growth in assay [1] was 87.2%; in assay [2], 101%; in assay [3] it was 112%; in assay [4], 105%; in assay [5], 99.2%; in assay [6], 84.5%. Moreover, the growth in assay [7] is 114%; in assay [8], 101%.
As for `Cn1cnc2c1c(=O)n(CCC(=O)Nc1ccc(F)cc1)c(=O)n2C`, the growth in assay [1] is 89.7%; in assay [2], 91.1%; in assay [3] it was 108%; in assay [4], 107%; in assay [5] it was 101%; in assay [6], 86.5%. Also, the growth in assay [7] is 108%; in assay [8] it was 102%.
Turning to `NC1=NN(c2ccccc2)C(=O)/C1=C/c1ccc(Cl)cc1`, the growth in assay [1] is 74.1%; in assay [2] it was 104%; in assay [3], 105%; in assay [4], 101%; in assay [5] it was 96.6%; in assay [6] it was 100%. Also, the growth in assay [7] was 109%; in assay [8], 103%.
Take `COc1cccc(-c2nn(-c3ccccc3)cc2-c2ccnc(NCCNS(=O)(=O)c3ccc(Cl)cc3)c2)c1`: the growth is 3.58% (active) in assay [1]; 41.9% in assay [2]; 21.8% in assay [3]; 48.1% in assay [4]; 11% in assay [5]; 20.6% in assay [6]. Also, the growth in assay [7] is 19.5%; in assay [8] it was 28.5%.
Turning to `CCCCC[C@H]1CC=C2C(=O)C=C[C@@H]2CC=CCCCC(=O)O[C@@H](CCCCC)CC=C2C(=O)C=C[C@@H]2CC=CCCCC(=O)O[C@@H](CCCCC)CC=C2C(=O)C=C[C@@H]2CC=CCCCC(=O)O1`, the growth in assay [1] was -10.2% [8.75 µM] (active); in assay [2], -37.7% [8.75 µM] (active); in assay [3], -31.8% [8.75 µM] (active); in assay [4], 2.25% [8.75 µM] (active); in assay [5], 5.55% [8.75 µM] (active); in assay [6], -89.8% [8.75 µM] (active). For the same compound, the growth is -38.7% [8.75 µM] (active) in assay [7] and -41% [8.75 µM] (active) in assay [8].
As for `NS(=O)(=O)c1ccc(CCNC(=O)/C=C/c2ccc(Cl)cc2)cc1`, the growth was 90.7% in assay [1]; 108% in assay [2]; 95.6% in assay [3]; 102% in assay [4]; 92.5% in assay [5]; 100% in assay [6]. Moreover, the growth is 116% in assay [7] and 98.6% in assay [8].
In the case of `CC(C)(C)c1ccc(OCCCCCCCN2CCNCC2)cc1`, the growth in assay [1] is 6.54% (active); in assay [2], 69.7%; in assay [3], 50.8%; in assay [4], -31.9% (active); in assay [5], -20.1% (active); in assay [6], -1.04% (active). Also, the values for the growth in assay [7] and in assay [8] were -4.86% (active) and 36.1%, respectively.
As to `CC(=O)c1c(C)[nH]c(-c2nc3ccc(N4CCN(C)CC4)cc3[nH]2)c1-c1ccc(N(C)C)cc1`, the growth was 23.8% in assay [1]; 51.6% in assay [2]; 27.1% in assay [3]; 56.8% in assay [4]; 8.22% (active) in assay [5]; 23.2% in assay [6]. The growth is 30.3% in assay [7] and 37.2% in assay [8].
For the compound `Cn1cc(-c2nc(-c3cn(C)c4ncccc34)cs2)c2ccccc21`, the growth in assay [1] is 42%; in assay [2], 48.3%; in assay [3], -18.6% (active); in assay [4], 27%; in assay [5], 15.9%; in assay [6], 14.6%. The results for the growth in assay [7] and in assay [8] were 67.4% and 22.5%, respectively.
Turning to `CC(=O)c1c(C)[nH]c(-c2nc3ccc(N4CCN(C)CC4)cc3[nH]2)c1-c1ccc(OCC2CCOCC2)cc1`, the growth in assay [1] is 29.1%; in assay [2], 57.1%; in assay [3] it was 23.5%; in assay [4], 50.6%; in assay [5], 6.13% (active); in assay [6], 19.8%. The growth in assay [7] is 31.7%; in assay [8], 34.2%.
For `Fc1ccc2nc(-c3cc(-c4ccc5c(c4)OCO5)n[nH]3)[nH]c2c1`, the growth is 50.4% in assay [1]; 27.5% in assay [2]; 46.4% in assay [3]; 37.2% in assay [4]; 59.3% in assay [5]; 49.6% in assay [6]. The growth was 71.9% in assay [7] and 16.1% in assay [8].
